Compound activity from PubChem BioAssay.
PP5 inh: PP5 (human) phosphatase inhibition. AID 1987. P53041. hit rate 0.18% among 320,000. purified PP5c, OMFP substrate fluorescence. inhibition, % at 6.7 µM;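 active means inhibition above the campaign's mean inhibition across all tested compounds plus 3 SD, cut at about 9.5% in these data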;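 further: 0% = DMSO only and 100% = 100 µM cantharidin control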
SKKanGAS inh: inhibitors of SKKanGAS S. pyogenes growth in kanamycin (SK-promoter or general growth effect); BacTiter-Glo, 6 h; hit rate 1.3% among 300,000; AID 1662; inhibition, % at 7.5 µM;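 active means mean replicate score, as percent of positive control median, at least 50; inconclusive means mean below 50 but one replicate at or above 50; inactive means mean and every replicate below 50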;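 further: strain carries kanamycin resistance gene driven by streptokinase promoter and grows in 40 µg/ml kanamycin; loss of luminescence reflects streptokinase promoter inhibition or plain growth inhibition; 0% = median of DMSO wells and 100% = positive control at its reference dose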
CSC inhib: blocks cancer stem cells | cancer stem cell-like cells viability, luminescence | inhibition, % at 7.5 µM | hit rate 1.1% among 300,000; in the data active means inhibition above about 75%; inconclusive means no clear call, values can overlap the other calls; tested in HMLE shEcad cells
PP1 inh: counter-screen for PP5 inhibitors: inhibitors of human PP1-alpha; P62136; purified PP1alpha, OMFP fluorescence; inhibition, % at 6.7 µM; hit rate 0.9% among 320,000; AID 2235;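 active means inhibition above the mean inhibition of all tested compounds plus 3 SD, computed separately for each screening campaign, cut at about 15% in these data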
Target sequence (P62136 whole entry, looked up): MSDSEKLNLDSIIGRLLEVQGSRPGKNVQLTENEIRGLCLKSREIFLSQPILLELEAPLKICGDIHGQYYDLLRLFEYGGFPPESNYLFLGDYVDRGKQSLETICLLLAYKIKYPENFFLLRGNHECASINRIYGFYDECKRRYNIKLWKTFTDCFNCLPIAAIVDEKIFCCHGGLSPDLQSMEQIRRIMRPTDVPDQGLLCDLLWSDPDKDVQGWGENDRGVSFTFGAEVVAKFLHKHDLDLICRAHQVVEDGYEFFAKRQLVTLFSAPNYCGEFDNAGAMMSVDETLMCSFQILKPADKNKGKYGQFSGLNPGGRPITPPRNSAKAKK
Beta cell apopt: blocks beta cell apoptosis. INS-1E cytokine-induced death, ATP luminescence, 48 h; percent of positive-control rescue, neutral wells zero. protection from apoptosis, % (test concentration not listed). hit rate 0.8% among 300,000. AID 435005;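 active means Every replicate reaches about 75%, or at least half do and their mean reaches it too, limit read from the data; inconclusive means At least half of replicates reach the limit but their mean does not; inactive means Under half of replicates reach the limit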;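 further: 0% = cytokine-treated negative control wells and 100% = positive control rescue; higher means more ATP so stronger rescue from cytokine killing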
Active calls of the source: *; ? = inconclusive; nt = no result given. Compounds with a hit are over-represented: about 3.1% of the library has one in this group of screens.

SMILES | PP5 inh | SKKanGAS inh | CSC inhib | PP1 inh | Beta cell apopt
Cc1ccc(S(=O)(=O)CNC(=S)c2cccc(C)c2)cc1 | 5.9 | -12.3 | 11.7 | -8.4 | -4.1
O=C(CCS(=O)(=O)c1ccccc1)Nc1nc2cc3c(cc2s1)OCCO3 | 2.3 | 60.6* | -3.3 | -0.2 | -3.1
CN(CCCC(=O)NCc1ccc2c(c1)OCO2)S(=O)(=O)c1ccc([N+](=O)[O-])cc1 | 4.5 | 23.5 | 0.6 | 1.3 | -5.4
COc1ccc(OC)c(-c2oc3ccccc3c(=O)c2O)c1 | -0.1 | -1.7 | nt | 4.4 | -5.0
O=C(Nc1ccccc1-c1ccccc1)c1ccc(=O)[nH]n1 | 2.9 | -3.1 | -6.7 | 0.8 | nt
CS(=O)(=O)N1CCC(C(=O)Nc2cccc(Br)c2)CC1 | -2.1 | 1.8 | 5.3 | -2.5 | -1.5
CC1(C)CC(=O)C(C(c2ccc(Br)cc2)C2C(=O)CC(C)(C)CC2=O)C(=O)C1 | -0.8 | 4.6 | -11.1 | -4.3 | -5.8
Cc1cccc(C(CC(=O)N2CCCCC2)c2ccccc2)c1O (stereo not given) | 1.8 | -9.9 | -10.4 | -3.8 | nt
CCOC(=O)/C(C#N)=C1\Nc2ccccc2N=C1N(CC(C)C)CC(C)C | 2.3 | 35.5 | ? | -1.4 | -12.7
Cc1cccc2sc(NNC(=O)c3cc(=O)c4ccccc4o3)nc12 | 1.0 | 85.3* | 41.8 | 3.6 | -1.0
CCC(=O)Nc1nc2ccccc2n1Cc1ccccc1Cl | -0.7 | 63.1* | 24.4 | -2.5 | 16.3
N#Cc1c(=O)c2nc(NCc3ccccc3)ncc2n2ccccc12 | 1.1 | 5.7 | -6.7 | 1.9 | -1.2
Cc1cc(C)cc(NS(=O)(=O)c2ccc3[nH]cc(C(=O)NCc4ccco4)c(=O)c3c2)c1 | 1.6 | 5.2 | 99.1* | 4.5 | 25.2
CSc1cccc(CN2CCC(n3nccc3NC(=O)C3CC3)CC2)c1 | 2.2 | 1.7 | nt | 1.9 | nt
COc1ccc(N2C(=O)CSC23C(=O)N(CC(=O)NC2CCCC2)c2ccccc23)cc1 (stereo not given) | 1.8 | -0.9 | -14.1 | 3.6 | -3.8
CCn1c(=NC(=O)CS(=O)(=O)c2ccc(F)cc2)sc2cccc(OC)c21 | 1.1 | 5.7 | -6.6 | 6.9 | nt
CCC(=O)N1CCc2cc(S(=O)(=O)Nc3ccc4c(c3)OCCO4)ccc21 | -1.0 | 1.1 | 0.1 | -4.8 | 52.1
Cc1ccc(C)c(SCC(=O)Nc2nnc(-c3ccccc3)o2)c1 | 2.9 | 81.7* | 5.5 | 7.6 | -18.6
CC(C)C[C@H]1CN=C(Nc2ccccc2)N1CCC(C)c1ccccc1 (stereo not given in full) | 1.2 | nt | 18.1 | 3.4 | 103.0*
CC(C)(C)c1cc[n+](C2=C([O-])c3ccccc3C(=O)/C2=N\S(=O)(=O)c2cccs2)cc1 | 0.3 | 56.1* | 65.5 | -2.1 | 107.4*
Cc1ccc(C)c(N(C)C(=O)CCS(=O)(=O)c2cccc3nonc23)c1 | 2.0 | -0.6 | 3.1 | 7.6 | -3.1
CCn1cc(C(=O)O)c(=O)c2cc(F)c(N3CCN(S(=O)(=O)c4ccc5c(c4)OCCO5)CC3)cc21 | 1.1 | 59.5* | -24.6 | 6.5 | 4.4
CCc1ccc(C(=O)NC(=S)NCc2cccnc2)cc1 | 0.9 | -8.1 | -2.7 | 0.7 | -5.2
N#Cc1c(-c2ccccc2)nc(SCc2cccc(Cl)c2)[nH]c1=O | 0.4 | ? | 107.4* | 17.2* | -6.0
CN(C(=O)COC(=O)c1ccc(Cl)nc1)C1CCS(=O)(=O)C1 (stereo not given) | -0.5 | -0.4 | -3.3 | 1.3 | -5.2
SMILES | PP5 inh | SKKanGAS inh | CSC inhib | PP1 inh | Beta cell apopt
CCN(Cc1ccccc1)C(c1ccc(C(F)(F)F)cc1)c1nnnn1C(C)(C)C (stereo not given) | -0.1 | 11.8 | 24.2 | 15.3* | 106.2*
CCOc1ccc(/C=C/C(O)=C2/C(=O)N(C)C3(C)CC2c2ccccc2O3)cc1OC (stereo not given) | 0.8 | -0.1 | 78.3* | -0.8 | -0.2
O=C1C=C(NCCN2CCOCC2)C(=O)c2cnccc21 | 0.9 | 31.0 | -14.3 | 1.9 | 98.0*
CCC(CC)C(=O)Nc1cccc(C(=O)Nc2ccc(S(N)(=O)=O)cc2)c1 | 3.7 | 20.7 | -11.9 | -0.7 | nt
O=C(Cn1cc(F)c(=O)[nH]c1=O)NCCO | -3.4 | -14.8 | nt | -3.1 | -4.7
Cc1cccc(C(=O)NNC(=O)c2c(O)c3ccccc3n(C)c2=O)c1 | -2.2 | 88.1* | 0.8 | 5.2 | -3.8
O=C(NCc1ccc(F)cc1)C(=O)Nc1nc(C23CC4CC(CC(C4)C2)C3)cs1 | 0.4 | 109.0* | 75.1* | -2.9 | 30.9
COc1ccc(/C=N/n2c(N)nc3ccccc32)cc1OC | 2.9 | nt | -16.9 | 0.7 | 4.1
Nc1c(S(=O)(=O)c2cccs2)c2nc3ccccc3nc2n1CCc1ccccc1 | 3.6 | 10.6 | 8.4 | 3.7 | 3.0
COc1cccc(/C=N/n2c(N)nc3ccccc32)c1OC | 0.8 | 53.3* | 5.3 | 0.3 | -1.0
